About 79,000 compounds went through this panel and 15% of them were active in at least one assay; those are over-represented in the sample as a whole. The source made the active and inactive calls. No stated cut-off is given here; in the data, active means growth inhibition above about 70%; inactive means the rest. *1 amine or outer side, *2 acyl side, *3 side chain or, on linkers, in order; H or OH if unused. Where a SMILES comes first, the peptide text is derived from it. [ ]: non-standard residue; d: D form. X12 = NC(N)=NCC(O)CC(N[*:1])C(=O)[*:2]; Orn = NCCC[CH](N)C(=O)O
Key:
[1] = NCI Yeast Anticancer Drug Screen. Data for the rad50 strain (AID 155);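 further: 0% = growth of vehicle-only cultures of the same strain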; details: S. cerevisiae rad50 strain growth inhibition; at 50.0 µM; hits give high values
How it was run: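 Genetically altered yeast (DNA repair pathway); compound treatment; growth inhibition vs vehicle ctrl.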

[2] = NCI Yeast Anticancer Drug Screen. Data for the mec2-1 strain (AID 157); details: S. cerevisiae mec2-1 strain, at 50.0 µM, hits give high values
How it was run: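 Compounds were applied to mec2-1 yeast cells. Their growth was then compared with that of vehicle-treated cultures to give growth inhibition.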

[3] = NCI Yeast Anticancer Drug Screen. Data for the sgs1 mgt1 strain (AID 161);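 further: 0% = growth of cultures given vehicle only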; details: S. cerevisiae sgs1 mgt1 strain, at 50.0 µM, hits give high values
How it was run: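 Yeast cells carrying a defined DNA-repair defect were exposed to test compounds. Growth inhibition was measured relative to vehicle-treated controls.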

[4] = NCI Yeast Anticancer Drug Screen. Data for the cln2 rad14 strain (AID 165);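 further: 0% = growth equal to vehicle treated cultures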; details: S. cerevisiae cln2 rad14 strain, at 50.0 µM, hits give high values
How it was run: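 Strain: cln2 rad14 yeast, altered in cell cycle control and DNA damage repair. Read-out: growth inhibition vs vehicle.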

[5] = NCI Yeast Anticancer Drug Screen. Data for the bub3 strain (AID 167); details: S. cerevisiae bub3 mutant strain, at 50.0 µM, hits give high values
How it was run: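 Yeast carrying a defined mutation is treated with each compound, and growth is compared with that of vehicle-exposed cells to give inhibition.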

[6] = NCI Yeast Anticancer Drug Screen. Data for the mlh1 rad18 strain (AID 175); details: S. cerevisiae mlh1 rad18 strain growth inhibition; at 50.0 µM; hits give high values
How it was run: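 A repair-deficient yeast strain is exposed to test compound, and growth is scored relative to vehicle-treated controls.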

Measured: growth inhibition

O=C(CCN1CCCCC1)C(O)(c1ccccc1)c1ccccc1
inactive: [1] 19.2% | [2] -2% | [3] 24.7% | [4] -6.05% | [5] -10.4% | [6] 14.2%

CCOC(=O)/C(F)=C/c1cccc([N+](=O)[O-])c1
inactive: [1] 13.4% | [2] 8.8% | [3] -5.35% | [4] 10.1% | [5] 7.95% | [6] 19.8%

c1ccc(Sc2cccc3c(-c4ccccc4)c4cccc5c4c(c23)C[S+]5c2ccccc2)cc1 (configuration not stated)
active: [1] 98.5% | [2] 99.1% | [3] 99.2% | [4] 98.5% | [5] 98.6% | [6] 98.8%

CC1(O)c2ccccc2-c2nc3ccccc3nc21 (configuration not stated)
inactive: [1] 15.1% | [2] 14.4% | [3] -16.4% | [4] -11.8% | [5] -0.35% | [6] -15.4%

Cc1ccc(S(=O)(=O)Nn2nnnc2N)cc1
inactive: [1] -7.85% | [2] 11.7% | [3] -7.6% | [4] -4.4% | [5] -4.65% | [6] 7.25%

COc1ccc2oc3c(C)cc4c(OC)nnc(OC)c4c3c2c1
inactive: [1] -43.8% | [2] -52.9% | [3] -13.4% | [4] -18.1% | [5] -5.35% | [6] -12.8%

CC(O)C(NC(=O)C(CCCN)NC(=O)C(CC(O)CN=C(N)N)NC(=O)C(N)CCCN=C(N)N)C(=O)NC(CCCN)C(=O)NC(CC(O)CN=C(N)N)C(=O)NC(Cc1ccc(O)cc1)C(=O)O (configuration not stated) (tested in a mixture with another compound) (H-R[X12][Orn]T[Orn][X12]Y-OH; configuration not given here)
inactive: [1] 39.6% | [2] -3.3% | [3] 19.5% | [4] 8.45% | [5] 27.9% | [6] 38.1%

CNc1ncnc2c1ncn2C
inactive: [1] 20.8% | [2] 24.5% | [3] -7.1% | [4] -17.1% | [5] 1.6% | [6] -2.1%

CC1CC[P+](C)(Cc2ccccc2)C1 (mixture of isomers)
inactive: [1] 8.7% | [2] 0.8% | [3] -18.4% | [4] 1.9% | [5] 5.45% | [6] 18.6%

Cc1ccc(C(=O)NC2CCCCC2)cc1N=NN(C)C
inactive: [1] 31.4% | [2] -7.55% | [3] 18.7% | [4] 19.1% | [5] 9.45% | [6] -11.4%

COC(=O)c1cc(=O)[nH]c2c1c(=O)[nH]c(=O)n2C
inactive: [1] 5.7% | [2] 9% | [3] -4.7% | [4] -39.2% | [5] 7.1% | [6] 21.4%

CC[C@@]12C=CC(=S)N(CCSc3ccccc3)[C@@H]1c1c(n(S(=O)(=O)c3ccc(OC)cc3)c3ccccc13)CC2
inactive: [1] -33% | [2] -1.2% | [3] 0.95% | [4] -53% | [5] -2.55% | [6] 6%

COc1ccc(Cl)c2c(=O)c3ccc4c(c3[nH]c12)C(=O)c1ccccc1C4=O
inactive: [1] 21.8% | [2] -5.6% | [3] 4.25% | [4] -17.6% | [5] 3.8% | [6] 4.65%

COc1c(C)cc(Cc2ccc3c(c2)OCO3)cc1C
inactive: [1] -7.8% | [2] -12.9% | [3] 4.2% | [4] -22% | [5] -10.6% | [6] -5.3%

CSc1nc2c(c(=O)n1C)N=C(c1ccc(Cl)cc1)CC(c1ccccc1)N2 (configuration not stated)
inactive: [1] 16% | [2] 3.25% | [3] -5.6% | [4] 11.4% | [5] -11.6% | [6] 15.8%

COc1ccc(C(=O)CC2=NC3NN(c4ccccc4)C(=O)C3=C2CC(=O)c2ccc(OC)cc2)cc1 (configuration not stated)
inactive: [1] 48.1% | [2] 32.1% | [3] 55.5% | [4] 23.8% | [5] -2.25% | [6] 31.8%

COc1ccc2nc3cc(Cl)ccc3c(Nc3ccc(C(O)CCN(C)C)cc3)c2c1 (configuration not stated)
inactive: [1] 39.8% | [2] -2.1% | [3] 25.4% | [4] 24.4% | [5] -2.1% | [6] 5.3%

COC(=O)NS(=O)(=O)CC(=O)c1ccccc1
inactive: [1] 10.2% | [2] -0.3% | [3] -1.55% | [4] 8.9% | [5] 1.3% | [6] 9.9%

COc1ccc(C(O)CNC(=O)c2ccccc2)cc1 (configuration not stated)
inactive: [1] 11.7% | [2] -4.4% | [3] 12.5% | [4] -7.2% | [5] -2.15% | [6] -60%

Cc1ccc2[nH]c(C)c(C(=O)c3ccncc3)c2c1
inactive: [1] -2.75% | [2] -15.4% | [3] 4.15% | [4] -8.35% | [5] -10.7% | [6] -9.45%

N#CC(NC(=O)NCCCl)c1ccccc1 (configuration not stated)
inactive: [1] -8.8% | [2] -12.2% | [3] -1.4% | [4] -41.1% | [5] 11.4% | [6] 2.6%

COC(=O)C(CCc1ccc([N+](=O)[O-])cc1)(CCc1ccc([N+](=O)[O-])cc1)C(=O)OC
inactive: [1] 19.2% | [2] 3.25% | [3] 4.15% | [4] -17.9% | [5] 24.2% | [6] 34.9%

CC1(C)[C@H](C(=O)O)CC[C@]1(C)C(=O)O
inactive: [1] 9.9% | [2] -13.1% | [3] 1.05% | [4] 19.2% | [5] -0.7% | [6] 11.4%

Cc1cc(Cc2cc(C)c(O)c(CN(C)C)c2)cc(CN(C)C)c1O
inactive: [1] -1.8% | [2] -7.7% | [3] 1.35% | [4] -19.5% | [5] -6.1% | [6] -7.05%

O=C1OC(=O)C(=C(c2ccccc2)c2ccccc2)C1=C(c1ccccc1)c1ccccc1
inactive: [1] 51.8% | [2] 64.1% | [3] 48.4% | [4] 43.5% | [5] 53.1%
active: [6] 76.8%

Fc1ccc2nc3ccccc3c(SCCNCCSc3c4ccccc4nc4ccc(F)cc34)c2c1
inactive: [1] 43.4% | [2] -4.75% | [3] 17% | [4] 16.1% | [5] 1.5% | [6] 35.2%

O=C1CC(N2CCOCC2)c2ccccc21 (configuration not stated)
inactive: [1] 30% | [2] 11.1% | [3] 12.6% | [4] -21.1% | [5] -14% | [6] 14.2%

COc1cccc(CSCC(=O)O)c1
inactive: [1] -9.3% | [2] -26.5% | [3] -44.2% | [4] 7.25% | [5] -17.6% | [6] -1.6%

COc1cccc(NC(=O)CC(=O)Nc2cccc(OC)c2)c1
inactive: [1] -5.05% | [2] 3.6% | [3] -8.4% | [4] -32.1% | [5] 10.1% | [6] -18.7%

CC(O)C(O)C(O)C(O)C(/C=N/Nc1ccccc1)=N/Nc1ccccc1 (configuration not stated)
inactive: [1] 3.75% | [2] -14% | [3] 8.1% | [4] -9.95% | [5] 0.25% | [6] 22.8%

COc1ccc2oc(C(=O)O)cc2c1
inactive: [1] -4.55% | [2] -3.65% | [3] -9.05% | [4] -25% | [5] -6.6% | [6] 0.6%

Clc1ccc(NC2=NCCN=C(Nc3ccc(Cl)cc3)SS2)cc1
inactive: [1] 23.7% | [2] 14.2% | [3] 39.8% | [4] 17.4% | [5] 37.5% | [6] 20.7%

CN(C)NC1=NS(=O)(=O)c2cc3c(cc2S1)N(N(C)C)C(=O)c1cc2c(cc1N(N(C)C)C3=O)SC(NN(C)C)=NS2(=O)=O
inactive: [1] -6.3% | [2] -22.5% | [3] -14.4% | [4] 2.35% | [5] 16.4% | [6] -2.9%

Cn1c(=O)cc(CCl)c2ccccc21
inactive: [1] 26.9% | [2] 26.6% | [3] 44% | [4] 28.4% | [5] 31.7% | [6] 52%

COc1cc(OC)c(NC(=O)ON2C(=O)c3ccccc3C2=O)cc1Cl
inactive: [1] 8.2% | [2] -1.75% | [3] -2.3% | [4] 11.8% | [5] 0.5% | [6] 24.6%

CCCC(C(O)CC)[N+](=O)[O-] (configuration not stated)
inactive: [1] 8.65% | [2] -16.1% | [3] 11.7% | [4] 5.35% | [5] -6.25% | [6] 21.6%

Cc1cc(C)c2cnnn2n1
inactive: [1] 10.1% | [2] -14.1% | [3] 0.6% | [4] 15.4% | [5] -21.1% | [6] -2.75%

Source: PubChem BioAssay (NCI)
